High-throughput results from PubChem BioAssay.
POLB inh: DNA polymerase beta (human) inhibition | P06746 | Pol beta primer extension/strand displacement, fluorescence kinetic | Potency, µM (top dose mostly 114 µM), for inactives: at the top dose activity change, negative = inhibition, usual class: inhibitors | 340,000 compounds, 1.3% hits | AID 485314; also: potency is read from the fitted curve at half-maximal effect; % is scaled to controls: 0 for no effect and ±100 for the full control effect
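Curves were derived by four-parameter Hill fits of normalized qHTS data. The kinetic fluorescent primer-extension read was taken at 0 and 10 min after 50 nM substrate, following a 15 min room-temperature preincubation of 10 nM enzyme with compounds.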
FEN1 inh-1: human FEN1 inhibition | 390,000 compounds, 0.35% hits | Potency, µM (titrated, usually from 114 µM), without a hit: top-dose activity change, negative = inhibition, actives largely listed as inhibitors | P39748 | Recombinant FEN1 flap cleavage, fluorescence, 15 min; also: potency is read from the fitted curve at half-maximal effect; % is scaled to controls: 0 for no effect and ±100 for the full control effect; nearly all actives have a fitted effect of over 65% in size
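Enzyme 10 nM, 15 min RT preincubation with compound; start with substrate 50 nM final; reads at 0 and 15 min; qHTS titration, four-parameter Hill fit.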
Pol eta inh-1: inhibitors of human DNA polymerase eta. 390,000 compounds, 1.2% hits. recombinant Pol eta, fluorescent DNA replication assay. Q9Y253. Potency, µM (titrated, usually from 114 µM), without a hit: top-dose activity change, negative = inhibition, usual class: inhibitors. AID 588591; also: potency is read from the fitted curve at half-maximal effect; % is scaled to controls: 0 for no effect and ±100 for the full control effect
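Pol eta at 10 nM preincubated with compounds 15 min at room temperature; reaction started with fluorescent substrate (50 nM final) and read kinetically at 0 and 10 min.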
Pol kappa inh-1: inhibitors of human DNA polymerase kappa; Q9UBT6; purified Pol kappa, fluorescent DNA synthesis assay, 10 min; Potency, µM (top dose mostly 107 µM), for inactives: at the highest dose activity, negative = inhibition, hits mostly inhibitors; 400,000 compounds, 0.53% hits; also: potency is read from the fitted curve at half-maximal effect; % is scaled to controls: 0 for no effect and ±100 for the full control effect
Target sequence (Q9UBT6 whole entry, looked up): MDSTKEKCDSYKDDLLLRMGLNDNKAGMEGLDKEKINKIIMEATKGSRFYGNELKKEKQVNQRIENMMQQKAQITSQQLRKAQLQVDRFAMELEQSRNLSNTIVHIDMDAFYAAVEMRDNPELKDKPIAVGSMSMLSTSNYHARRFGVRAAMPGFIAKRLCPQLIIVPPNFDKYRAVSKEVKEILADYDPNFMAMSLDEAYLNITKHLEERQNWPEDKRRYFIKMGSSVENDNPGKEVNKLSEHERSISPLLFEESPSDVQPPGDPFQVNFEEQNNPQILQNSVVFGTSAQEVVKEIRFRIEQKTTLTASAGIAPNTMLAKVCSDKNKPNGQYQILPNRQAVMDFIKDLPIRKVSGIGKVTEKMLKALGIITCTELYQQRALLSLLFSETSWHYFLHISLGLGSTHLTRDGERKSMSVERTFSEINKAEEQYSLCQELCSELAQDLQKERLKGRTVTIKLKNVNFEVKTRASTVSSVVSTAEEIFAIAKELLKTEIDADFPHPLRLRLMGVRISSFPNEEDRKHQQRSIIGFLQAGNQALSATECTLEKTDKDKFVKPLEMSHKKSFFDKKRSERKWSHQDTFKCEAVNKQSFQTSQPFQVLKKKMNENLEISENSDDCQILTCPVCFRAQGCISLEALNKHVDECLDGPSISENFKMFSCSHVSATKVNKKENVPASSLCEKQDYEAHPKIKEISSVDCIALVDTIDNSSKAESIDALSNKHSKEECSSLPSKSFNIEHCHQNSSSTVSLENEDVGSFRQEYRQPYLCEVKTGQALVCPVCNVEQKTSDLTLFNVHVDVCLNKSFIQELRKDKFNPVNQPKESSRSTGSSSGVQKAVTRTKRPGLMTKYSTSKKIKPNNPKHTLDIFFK
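Enzyme at 10 nM met test compounds for 15 min at room temperature. Substrate addition (50 nM final) began the reaction, which was monitored by fluorescence at 0 and 10 min.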
POLI inh: blocks human DNA polymerase iota activity. Q9UNA4. Pol iota fluorescent replication assay, 10 min. Potency, µM (highest dose often 115 µM), inactives show at the top dose activity, negative = inhibition, usual class: inhibitors. 390,000 compounds, 1% hits. AID 588590; also: potency is read from the fitted curve at half-maximal effect
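Pol iota at 10 nM preincubated 15 min with compounds at room temperature; reaction started with fluorescent substrate, 50 nM final. Fluorescence read kinetically at 0 and 10 min; buffer-only wells as negative control.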
WRN inhibitor: inhibitors of human WRN helicase; Q14191; WRN helicase unwinding, fluorescent forked duplex, kinetic; Potency, µM (series often up to 114 µM), without a hit: at the highest dose activity change, negative = inhibition, usual class: inhibitors; 360,000 compounds, 0.46% hits; also: potency is read from the fitted curve at half-maximal effect; % is scaled to controls: 0 for no effect and ±100 for the full control effect; nearly all actives have a fitted effect of over 55% in size
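Primary qHTS, 1536-well format. 20 nM WRN + compound, 15 min RT; start with 100 nM forked fluorophore/quencher duplex, 2 mM ATP (final); kinetic read ex 525/em 598 nm.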
GALK inh confirm: confirmation of human galactokinase (GALK) inhibitors; shares compounds with Pol eta inh-1; purified GALK, Kinase-Glo ATP depletion luminescence; Potency, µM (series often up to 115 µM), inactives show top-dose activity, negative = inhibition, most hits filed as inhibitors; 150 compounds, 70% hits; AID 2015
Redox cycling: redox cycling activity in phenol red-HRP assay; shares compounds with Pol eta inh-1; Phenol red-HRP H2O2 redox cycling, absorbance 600 nm; Potency, µM (highest dose often 115 µM), for inactives: at the highest dose activity change, negative = H2O2 signal, actives largely listed as inhibitors; 150 compounds, 40% hits; AID 2035
HEK293 tox: counter-screen for GALK inhibitors: HEK293 cell cytotoxicity; HEK-293 viability, ATP luminescence (CellTiter-Glo), 24/48 h; shares compounds with Pol eta inh-1; Potency, µM (top dose mostly 46.1 µM), for inactives: at the top dose activity change, negative = cytotoxicity, most hits filed as inhibitors; 170 compounds, 10% hits; AID 2547; also: potency is read from the fitted curve at half-maximal effect; % is scaled to controls: 0 for no effect and ±100 for the full control effect
Pol kappa inh-2: Pol kappa (human) inhibition, cherry-pick confirmation; shares compounds with Pol eta inh-1; 920 compounds, 76% hits; Potency, µM, actives largely listed as inhibitors; purified Pol-kappa, fluorescent strand-displacement substrate; also: potency is read from the fitted curve at half-maximal effect
Pol eta inh-2: confirmation of human DNA polymerase eta inhibitors. shares compounds with Pol eta inh-1. Pol eta primer extension, TAMRA/BHQ fluorescence, 10 min. Potency, µM, most hits filed as inhibitors. 2,600 compounds, 64% hits. AID 720502; also: potency is read from the fitted curve at half-maximal effect
FEN1 inh-2: FEN1 inhibition, cherry-pick retest; shares compounds with FEN1 inh-1; FEN1 flap cleavage, TAMRA/BHQ2 fluorogenic DNA substrate; Potency, µM, hits mostly inhibitors; 880 compounds, 79% hits; AID 720498; also: potency is read from the fitted curve at half-maximal effect; nearly all actives have a fitted effect of over 60% in size
Active calls of the source: *; ? = inconclusive; nt = no result given; [ ] = remark or other dose. Compounds with a hit are over-represented: about 2.4% of the library has one in this group of screens. Calls follow the shape of the dose curve; as a rule, active = well fitted curve in the direction sought with a large enough effect; inconclusive = small, poorly fitted or top-dose-only effect, or another doubt; inactive = no such curve, though single readings can be large; an effect the other way counts as inactive or inconclusive.

SMILES	POLB inh	FEN1 inh-1	Pol eta inh-1	Pol kappa inh-1	POLI inh	WRN inhibitor	Pol eta inh-2	others
N=C1/C(=C\c2ccc(OC(=O)c3ccccc3Cl)cc2)C(=O)N=C2SC(N3CCOCC3)=NN12	39.8µM*	?	22.4µM*	?	-80.8%	?	37.9*
CCCCC(C)C(OC(=O)CC(CC(=O)O)C(=O)O)C(CC(C)CC(O)CCCCC(O)CC(O)C(C)N)OC(=O)CC(CC(=O)O)C(=O)O (stereo not given)	?	-1.6%	?	79.4µM*	19.4%	-0.9%[57.1 µM]	75.7*
CC(C)Oc1ccc(CNC(=O)C2CCCN(S(=O)(=O)c3ccc4c(ccn4C)c3)C2)cc1 (stereo not given)	-16.4%	3.8%	-18.3%	-6.1%[60.1 µM]	31.7%	nt	nt
CN1C(=O)NC(=O)/C(=C/c2ccc([N+](=O)[O-])s2)C1=O	?	?	22.4µM*	?	?	?	75.7*	FEN1 inh-2=7.57*
O=[N+]([O-])c1ccc(N2CCCCCC2)c2nonc12	20µM*	?	?	?	28.2µM*	22.4µM*	60.1*	FEN1 inh-2=42.6*
CN1C(=O)CCS(=O)(=O)[C@H]1c1ccc(Cl)cc1	nt	nt	nt	-5.7%[19.4 µM]	nt	nt	nt
Cc1cc(/C=C2\C(=O)NC(=O)N(c3ccccc3)C2=O)c(C)n1-c1ccc(C(=O)O)c(Cl)c1	22.4µM*	-6.4%	10µM*	?	?	-8.8%[11.6 µM]	33.8*	Pol kappa inh-2=18.9*
Cc1cc(/C=C2\C(=O)NC(=O)N(c3ccc(Cl)cc3)C2=O)c(C)n1C	1.0%	-2.2%	-5.8%	-18.9%	-12.5%	-5.0%	nt
COCCCn1c(N)c(C(=O)NCc2ccco2)c2nc3ccccc3nc21	-34.8%	-10.0%	-13.1%	-9.7%	82.5%	0.0%	nt	GALK inh confirm=?;Redox cycling=-4.2%;HEK293 tox=?
O=C(Nc1ccc(Oc2ccc(Cl)cc2)c(Cl)c1)c1cc(I)cc(I)c1O	6.0%	?	?	-25.5%	?	-10.9%[11.6 µM]	?	Pol kappa inh-2=13.4*
CCN(CC)CCCCN1c2ccccc2Oc2ccc(Cl)cc21	nt	nt	nt	9.6%[60.1 µM]	nt	nt	nt
CCCCCCC(N)CC(=O)O (stereo not given)	11.1%	-0.5%	-5.6%	-2.0%	7.4%	-5.5%	nt
Cc1c(N=Cc2c(O)n(Cc3ccco3)c(=O)[nH]c2=O)c(=O)n(-c2ccccc2)n1C	?	-12.7%	17.8µM*	-28.8%	?	-10.2%[11.6 µM]	?
CC(C)(C)OC(=O)C(Br)CCBr (stereo not given)	nt	nt	nt	11.5%[60.1 µM]	nt	nt	nt
CCOc1ccc(CN(CCc2ccc3c(c2)OCO3)Cc2cc(OC)ccc2O)cc1	?	-11.3%	-26.0%	-0.7%	13.6%	nt	nt
Cc1cccc(Oc2nc3c(C)cccn3c(=O)c2/C=C(\C#N)c2nc3ccccc3s2)c1	-16.5%	?	50.1µM*	-12.4%	-10.4%	nt	?	Pol kappa inh-2=42.3*;FEN1 inh-2=67.5*
Cc1ccc2c(c1Cl)NC(C(=O)O)C1CC(Sc3ccccc3[N+](=O)[O-])C(Cl)C21 (stereo not given)	?	?	44.7µM*	?	?	-8.9%[11.6 µM]	?
O=C(OC1Cc2c(O)cc(O)cc2OC1c1cc(O)c(O)c(O)c1)c1cc(O)c(O)c(O)c1 (stereo not given)	nt	nt	nt	0.562µM*	nt	nt	nt	GALK inh confirm=9.43µM*;Redox cycling=-9.8%;HEK293 tox=-6.9%
C[C@H](CCC(=O)O)[C@H]1CC[C@@H]2[C@H]3CC[C@H]4C[C@H](O)CC[C@]4(C)[C@@H]3CC[C@@]21C	nt	nt	nt	-12.4%[19.4 µM]	nt	nt	nt
Cc1ccc(/C=C2\C(=O)NC(=S)N(c3ccccc3F)C2=O)s1	?	?	?	?	?	50.1µM*	nt
Cn1cccc1C(=O)OCC(=O)NCc1cccs1	nt	7.1%	-15.8%	-4.3%	105.5%	-15.0%	nt
COc1cc(CC(=O)OCC2=C[C@H]3[C@@H]4C(C)(C)[C@]4(OC(C)=O)[C@H](OC(=O)Cc4ccccc4)[C@@H](C)[C@]3(O)[C@@H]3C=C(C)C(=O)[C@@]3(O)C2)ccc1O	nt	nt	nt	-20.2%[60.1 µM]	nt	nt	nt
C[C@H](CCC(=O)O)[C@H]1CC[C@@H]2[C@H]3[C@@H](CC[C@@]21C)[C@]1(C)CC[C@H](O)C[C@@H]1C[C@@H]3O	nt	nt	nt	-5.6%[12 µM]	nt	nt	nt
COc1cc2c3c(c1OC)-c1cc(O)ccc1CC3NCC2 (stereo not given)	-23.9%	-0.3%	-4.2%	-12.2%	-13.9%	-0.3%	nt
COc1cc2c(cc1O)C[C@H]1c3c(cc(O)c(OC)c3-2)CCN1C	nt	-24.6%	-6.4%	-7.3%	9.3%	-8.2%	nt
SMILES	POLB inh	FEN1 inh-1	Pol eta inh-1	Pol kappa inh-1	POLI inh	WRN inhibitor	Pol eta inh-2	others
O=C(N/N=C/c1c(O)n(Cc2ccco2)c(=O)[nH]c1=O)c1ccccc1O	-29.0%	-18.3%	14.1µM*	79.4µM*	28.2µM*	?	30.1*
COc1ccc(C[C@@H]2c3cc(O)c(OC)cc3CCN2C)cc1O	5.3%	9.5%	-14.2%	-17.0%	63.8%	0.4%	nt
OC[C@@H]1[C@@H](O)[C@H](O)[C@H]2[C@@H](O)CCN21	nt	nt	nt	3.6%[60.1 µM]	nt	nt	nt
Nc1ncc(S(=O)(=O)c2ccc(Cl)cc2)c(N)n1	-0.9%	8.0%	-25.0%	-2.8%	?	8.4%	nt
COc1ccc(C(=O)Nc2ccc(-c3cc(C(F)(F)F)nn3-c3ccccc3)cc2)cc1OC	?	-22.3%	-11.4%	-9.9%[60.1 µM]	?	nt	nt
Cc1cccc(N2C(=O)/C(=C/N3CCN(C(=O)c4ccco4)CC3)C(=O)NC2=S)c1	8.7%	-11.5%	-6.3%	-4.3%	2.6%	?	nt
